# Data: paper PMC5540273 (PLoS ONE, 2017)
# Legend:
# Conditions in all cases: concentration: 1 μM,replicates: in singlicate; n = 1
# [1] = tested on: BMX
# [2] = tested on: BRAF
# [3] = tested on: T1, BRK
# T1 construct: gene PTK6
# [4] = tested on: BRSK1
# [5] = tested on: BRSK2
# [6] = tested on: BTK
# [7] = tested on: BUB1
# [8] = tested on: CAMK1B
# [9] = tested on: CAMK1D
# [10] = tested on: CAMK1G
# [11] = tested on: CAMK1
# [12] = tested on: CAMK2A
# [13] = tested on: CAMK2B
# [14] = tested on: CAMK2D
# [15] = tested on: CAMK2G
# [16] = tested on: CAMK4
# [17] = tested on: CAMKK1
# [18] = tested on: CAMKK2
# [19] = tested on: CASK
# [20] = tested on: T2, CDC2L1
# T2 construct: gene CDK11B
# 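Also: KINOMEscan kinase panel screen.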
SMILES,%Inh [1] [%],%Inh [2] [%],%Inh [3] [%],%Inh [4] [%],%Inh [5] [%],%Inh [6] [%],%Inh [7] [%],%Inh [8] [%],%Inh [9] [%],%Inh [10] [%],%Inh [11] [%],%Inh [12] [%],%Inh [13] [%],%Inh [14] [%],%Inh [15] [%],%Inh [16] [%],%Inh [17] [%],%Inh [18] [%],%Inh [19] [%],%Inh [20] [%]
COC(=O)Nc1nc2cc(Oc3ccc(NC(=O)Nc4cc(C(F)(F)F)ccc4Cl)cc3)ccc2[nH]1.Cl [GW697465],95.2,41,12,0,0,7,67,0,13,0,5,0,0,0,7,0,2,0,0,0
CN(c1ccc2c(c1)nc(NCc1ccc(F)cc1)n2C)c1ccnc(Nc2ccc(CS(C)(=O)=O)cc2)n1.Cl [GW813244],16,96.8,88,0,0,0,50,0,0,22,0,0,0,0,1,0,0,6,15,94.5
Cc1n[nH]c2cc(Nc3ccnc(Nc4cccc(CN5CCOCC5)c4)n3)ccc12 [GW682569],11,0,47,0,0,60,36,37,26,1,43,0,0,5,0,0,21,13,0,7
CC(C)c1nc(-c2cccc(NS(=O)(=O)c3ccccc3)c2)c(-c2ccnc(Nc3ccc4c(c3)CN(C)CC4)n2)s1 [GSK1649598],96.2,99.9,99.4,24,46,84,82,0,42,11,57,0,0,22,28,0,29,23,14,15
CS(=O)(=O)c1cccc(CNc2nc(Nc3ccc4c(c3)[C@@H]3C[C@@H]4CNC3=O)ncc2C(F)(F)F)c1,4,0,0,0,0,0,0,19,0,0,1,0,0,0,0,0,41,15,0,0
Cl.c1ccc(Oc2ccc(Nc3ccnc4cc(-c5ccc(CN6CCNCC6)o5)ccc34)cc2)nc1 [GW567142],4,0,92.7,0,0,76,38,0,20,0,29,0,0,3,0,0,0,0,0,0
Cc1ccc(C(=O)Nc2ccc(Oc3ccc4nc(NC(=O)C5CC5)cn4c3)c(F)c2)c(=O)n1-c1ccccc1,73,57,88,0,0,0,0,0,0,0,0,0,0,0,3,10,11,10,12,0
Cn1ccc2ncnc(Oc3ccc(NC(=O)Nc4cncc(C(F)(F)F)c4)c(Cl)c3)c21,0,52,0,0,0,0,0,0,0,0,0,0,0,0,0,0,0,14,0,0
Cn1ccc2ncnc(Oc3ccc(NC(=O)Nc4cccc(C(F)(F)F)c4)c(Cl)c3)c21,15,46,5,0,0,0,0,16,16,1,4,0,0,7,0,6,0,0,0,0
FC(F)(F)c1cc(Br)cc(Nc2nccc(-c3cnn4ncccc34)n2)c1 [GW810578],10,0,0,0,0,0,16,29,5,18,23,0,6,21,28,0,45,59,22,0
Cc1ccc(Nc2ccnc(Nc3ccc4c(c3)CS(=O)(=O)C4)n2)cc1O.Cl [GW579362],80,77,95,10,3,100,99.3,31,38,34,62,0,0,29,42,0,24,31,12,44
C[C@@H](Oc1cc(-n2cnc3cc(-c4cnn(C)c4)ccc32)sc1C(N)=O)c1ccccc1Cl [GSK580432],22,0,0,82,93.3,0,27,22,31,26,39,0,9,23,25,0,59,90.3,23,0
CSc1nccc(-c2c(-c3ccc(F)cc3)ncn2CCCN2CCOCC2)n1.Cl [SB-217146],0,4,0,0,0,0,14,0,12,0,6,0,0,0,0,0,0,0,0,0
CS(=O)c1ccc(-c2coc3ccc(-c4n[nH]c(=O)o4)cc23)cc1 (centres unmarked),0,12,0,0,2,20,14,14,0,12,0,5,16,6,3,0,7,12,26,0
Nc1nccc(-c2ccc3c(N)n[nH]c3c2)n1 [GSK1034945],0,0,4,41,15,0,73,10,7,0,11,0,5,0,0,0,1,8,6,0
CC(C(=O)NC1CCN(c2ccnc(Nc3ccc(F)cc3)n2)C1)c1ccc(Cl)cc1 (centres unmarked) [GSK1379713],0,0,0,5,0,0,18,37,8,13,8,0,0,2,26,0,0,5,0,0
